Experimental data as given in PubChem BioAssay (NCATS).
Results filed as inconclusive are left out. Entries that show only a call come without a potency. The source made the active and inactive calls. Calls come from the whole dose curve; as a rule, active = well fitted curve in the direction sought with a large enough effect; inconclusive = small, poorly fitted or top-dose-only effect, or another doubt; inactive = no such curve, though single readings can be large; an effect the other way counts as inactive or inconclusive.

System: not listed separately
Experiment: qHTS to identify inhibitors of the type 1 interferon - major histocompatibility complex class I in skeletal muscle: primary screen against the NCATS Mechanism Interrogation Plate v5.0 (MIPE) Libary (AID 1347411); note: nearly all actives have a fitted effect of over 65% in size; note: potency is the fitted concentration of half-maximal effect
Conditions: iHSKM cells + IFN-b, HiBiT-tagged MHC-I luminescence, 24 h; series mostly up to 45.8 µM
Procedure, shortened: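 Immortalized human myoblasts (C25cl48) with HiBit knocked into endogenous HLA-B*08:01 were stimulated with 4 ng/ml IFN-beta and given compounds in 11-point 1:3 titration from 46 uM. After 24 h at 37 C, lytic HiBiT luminescence was read.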

| SMILES | Potency |
| --- | --- |
| CN[C@@H]1[C@@H](O)[C@@H](O[C@@H]2[C@@H](O)[C@H](O[C@H]3O[C@H](CN)[C@@H](O)[C@H](O)[C@H]3O)[C@@H](N)C[C@H]2NC(=O)C(O)CN)OC[C@]1(C)O (stereo partly specified) | inactive |
| CC[C@H](CC[C@@H](C)[C@H]1CC[C@H]2[C@@H]3CC=C4C[C@@H](O)CC[C@]4(C)[C@H]3CC[C@]12C)C(C)C | inactive |
| CC(=O)NCCCS(=O)(=O)O | inactive |
| CNC(=O)[C@H](Cc1c[nH]c2ccccc12)NC(=O)[C@@H](CC(=O)NO)CC(C)C | inactive |
| CO[C@H]1O[C@@H]2O[C@@]3(C)CC[C@H]4[C@H](C)CC[C@@H]([C@H]1C)[C@@]24OO3 | inactive |
| CC(C)Cc1ccc([C@@H](C)C(=O)NS(C)(=O)=O)cc1 | inactive |
| CCCCC[C@H](O)/C=C/[C@H]1[C@H](O)CC(=O)[C@@H]1CCCCCCC(=O)O | inactive |
| COc1ccc([C@@H]2CC(=O)c3c(O)cc(O[C@@H]4O[C@H](CO[C@@H]5O[C@@H](C)[C@H](O)[C@@H](O)[C@H]5O)[C@@H](O)[C@H](O)[C@H]4O)cc3O2)cc1O | inactive |
| C[C@H]1O[C@@H](O[C@H]2[C@@H](O)C[C@H](O[C@H]3[C@@H](O)C[C@H](O[C@H]4CC[C@@]5(C)[C@H](CC[C@@H]6[C@@H]5C[C@@H](O)[C@]5(C)[C@@H](C7=CC(=O)OC7)CC[C@]65O)C4)O[C@@H]3C)O[C@@H]2C)C[C@H](O)[C@@H]1O | 0.037 µM (active) |
| NC[C@H]1O[C@H](O[C@H]2[C@H](O)[C@@H](O[C@H]3O[C@H](CO)[C@@H](O)[C@H](N)[C@H]3O)[C@H](N)C[C@@H]2N)[C@H](N)C[C@@H]1O | inactive |
| CC[C@H]1OC(=O)[C@H](C)[C@@H](O[C@H]2C[C@@](C)(OC)[C@@H](O)[C@H](C)O2)[C@H](C)[C@@H](O[C@@H]2O[C@H](C)C[C@H](N(C)C)[C@H]2O)[C@](C)(O)C[C@@H](C)CN(C)[C@H](C)[C@@H](O)[C@]1(C)O | inactive |
| Oc1ccc(/C=C/c2cc(O)cc(O)c2)cc1 | inactive |
| C=CC[N+]1([C@H]2C[C@H]3[C@@H]4CC[C@H]5C[C@H](O)[C@@H](N6CCOCC6)C[C@]5(C)[C@H]4CC[C@]3(C)[C@H]2OC(C)=O)CCCC1 | inactive |
| COc1cc(C)c(/C=C/C(C)=C/C=C/C(C)=C/C(=O)O)c(C)c1C | inactive |
| CCC[C@@H]1C[C@@H](C(=O)N[C@@H]([C@H]2O[C@H](SC)[C@H](O)[C@@H](O)[C@H]2O)[C@H](C)Cl)N(C)C1 | inactive |
| C=C1[C@H](CO)[C@@H](O)C[C@@H]1n1cnc2c(=O)[nH]c(N)nc21 | inactive |

Target: Protein phosphatase 1D (Homo sapiens) (UniProt O15297)
Experiment: RapidFire Mass Spectrometry qHTS Assay for Modulators of WT P53-Induced Phosphatase 1 (WIP1) (AID 1347424);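 note: amount of dephosphorylated VEPPL-S-QETFS peptide product formed by WIP1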
Conditions: WIP1 dephosphorylation of phosphopeptide, RapidFire MS; series mostly up to 63 µM
Excerpt: Assay Provider (PI): Nathan Coussens Ph. D.
National Center for Advancing Translational Sciences (NCATS), Rockville, MD
National Institute of Health (NIH), Bethesda, Maryland
WT P53-Induced Phosphatase 1 (WIP1) is a member of the magnesium-dependent serine/threonine protein phosphatase (PPM) family and is induced by P53 in response to DNA damage. In several human cancers, the WIP1 protein is overexpressed, which is generally associated with a worse prognosis. Although WIP1 is an attractive therapeutic target, no potent, selective, and bioactive small-molecule modulator with favorable pharmacokinetics has been reported. Phosphatase enzymes are among the most challenging targets for small molecules because of the difficulty of achieving both modulator selectivity and bioavailability. Another major obstacle has been the availability of robust and physiologically relevant phosphatase assays that are suitable for high-throughput screening.
Here, we describe two orthogonal biochemical WIP1 activity assays that utilize phosphopeptides from native WIP1 substrates. We optimized a RapidFire MS assay to quantify the enzymatically dephosphorylated peptide reaction product in a 384-well format. Additionally, a redshifted Rhodamine-PBP fluorescence assay was optimized in a 1,536-well format to enable real-time WIP1 activity measurements through the detection of the orthogonal reaction product, Pi. We validated these two optimized assays by quantitative high-throughput screening against the National Center for Advancing Translational Sciences (NCATS) Pharmaceutical Collection and used secondary assays to confirm and evaluate inhibitors identified in the primary screen.
SEQUENCE No. (e.g., 1, 2, 3, etc.); […] (e.g., Cells, Incubation, Reagent, etc.); VALUE; DESCRIPTION
1; Reagent; 50 uL; dispensed assay buffer: 0.1% formic acid in water (10 uL : 40 uL) solution in column 1
3; Library Compounds; 63 nL; library compounds in DMSO, columns 3-24
4; Control Compounds; 63 nL; DMSO in wells I-P, columns 1-2, GSK830371 (10 uM, final) in wells A-H, column 2
5; Time; 1 hr; incubation
6; Substrate; 2 uL; VEPPL-pS-QETFS (10 uM) in assay buffer, column 2-24
7; Time; 5 min; incubation
8; Reagent; 2 uL; 0.5% formic acid in water, columns 2-24
9; Reagent; 38 uL; VEPPL-S-QETF*S in 0.1% formic acid, columns 2-24
10; Detection; mass spec; RapidFire mass spectrometry
NOTES (numbers refer to sequence above)
1, 2, 6; dispensed reagent in White Nunc 384-well PP microplates (264573); assay buffer: 50 mM Tris-HCl pH 7.5, 30 mM MgCl2, 1 mM TCEP, 0.1 mM EGTA, 75 ug/mL BSA.
2, 6, 8, 9; Dispensed with BioRaptr (Beckman Coulter)
2, 6, 9; Final concentrations: 10 nM WIP1; 2 uM VEPPL-pS-QETFS; 1 uM VEFFL-S-QETF*S
3 & 4; Kalypsys Pintool transfer (Wako USA), Tip wash sequence: water, DMSO, methanol, 20 sec vacuum dry.
5 & 7; incubation at room temperature
10; RapidFire mass spectrometry read using the Agilent RapidFire 360 (Clausse, 2019)
Clausse V, et al. Physiologically relevant orthogonal assay for the discovery of small-molecule modulators of WIP1 […] in high-throughput screens. J Biol Chem. 2019, 294(46): 17654-17668. doi:10.1074/jbc.RA119.010201

Chain of Protein phosphatase 1D (Homo sapiens) (O15297 whole entry, looked up): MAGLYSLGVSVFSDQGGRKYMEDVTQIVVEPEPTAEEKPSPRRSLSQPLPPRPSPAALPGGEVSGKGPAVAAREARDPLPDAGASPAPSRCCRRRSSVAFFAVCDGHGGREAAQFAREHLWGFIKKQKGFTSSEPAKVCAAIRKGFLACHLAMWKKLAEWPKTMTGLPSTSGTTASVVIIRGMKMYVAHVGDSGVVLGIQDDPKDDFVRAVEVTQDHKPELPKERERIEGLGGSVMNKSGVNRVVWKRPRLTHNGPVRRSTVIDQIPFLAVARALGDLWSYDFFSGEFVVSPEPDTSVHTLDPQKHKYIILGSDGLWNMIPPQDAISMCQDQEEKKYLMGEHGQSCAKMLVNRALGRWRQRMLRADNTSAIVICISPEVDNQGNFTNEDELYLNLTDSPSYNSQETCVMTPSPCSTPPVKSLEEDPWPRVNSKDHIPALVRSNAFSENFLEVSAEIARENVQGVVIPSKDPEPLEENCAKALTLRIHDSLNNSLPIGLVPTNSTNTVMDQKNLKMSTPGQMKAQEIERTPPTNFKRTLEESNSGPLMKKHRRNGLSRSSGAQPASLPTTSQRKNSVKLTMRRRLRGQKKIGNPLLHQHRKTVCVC

| SMILES | outcome |
| --- | --- |
| O=C(O)CCC(=O)c1ccc(-c2ccccc2)cc1 | inactive |
| COc1ccc2nc(NC(=O)Nc3ccccc3)sc2c1 | inactive |
| Nc1ccc(N=Nc2ccccc2)c(N)n1 | inactive |
| O=C(OCc1ccccc1)c1ccc(O)cc1 | inactive |
| O=C1c2ccccc2C(=O)c2c1ccc(O)c2O | inactive |
| Oc1ccc(/C=C/c2cc(O)cc(O)c2)cc1 | inactive |
| CN(C)CCCSc1ccccc1NC(=O)/C=C/c1ccccc1 | inactive |
| CC(=O)Oc1cccc2c1C(=O)c1c(OC(C)=O)cc(C(=O)O)cc1C2=O | inactive |

Target: Protein phosphatase 1D (Homo sapiens) (UniProt O15297)
Experiment: Rhodamine-PBP qHTS Assay for Modulators of WT P53-Induced Phosphatase 1 (WIP1) (AID 1347425)
Conditions: recombinant WIP1, Rhodamine-PBP phosphate fluorescence, real-time; series mostly up to 57.5 µM
Procedure, shortened: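 WIP1 (5 nM final) was preincubated with compound for 1 hour at room temperature. It then dephosphorylated 10 uM VEPPL-pS-QETFS peptide in Tris-HCl pH 7.5 with 30 mM MgCl2. Released Pi was detected by 10 uM Rh-PBP fluorescence (ex 525/em 598 nm) read at 1-min intervals for 11 min, as delta f1 - f0.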

| SMILES | outcome |
| --- | --- |
| O=C(O)CCC(=O)c1ccc(-c2ccccc2)cc1 | inactive |
| Nc1ccc(N=Nc2ccccc2)c(N)n1 | inactive |
| O=C(OCc1ccccc1)c1ccc(O)cc1 | inactive |
| O=C1c2ccccc2C(=O)c2c1ccc(O)c2O | inactive |
| CN(C)CCCSc1ccccc1NC(=O)/C=C/c1ccccc1 | inactive |
| CC(=O)Oc1cccc2c1C(=O)c1c(OC(C)=O)cc(C(=O)O)cc1C2=O | inactive |

System: not listed separately
Experiment: Primary qHTS for inhibitors of La Crosse Virus (LACV) - induced cell death in SH-SY5Y cells (AID 1508616);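 note: top concentration of the series differs between compounds; higher means more rescue of cells from virus-induced death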
Conditions: SH-SY5Y LACV cytopathicity rescue, ATP luminescence, 6 d; series mostly up to 4.29 µM
Procedure, shortened: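 SH-SY5Y cells (6000/well) plated 24 h, then given compounds by pin transfer and LACV at 0.01 MOI for 6 days at 37C. Viability measured by ATPLite luminescence, normalized to infected DMSO and uninfected DMSO.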

| SMILES | outcome |
| --- | --- |
| O=C(O)CCC(=O)c1ccc(-c2ccccc2)cc1 | inactive |
| COc1ccc2nc(NC(=O)Nc3ccccc3)sc2c1 | inactive |
| Nc1ccc(N=Nc2ccccc2)c(N)n1 | inactive |
| O=C(OCc1ccccc1)c1ccc(O)cc1 | inactive |
| O=C1c2ccccc2C(=O)c2c1ccc(O)c2O | inactive |
| Oc1ccc(/C=C/c2cc(O)cc(O)c2)cc1 | inactive |
| CN(C)CCCSc1ccccc1NC(=O)/C=C/c1ccccc1 | inactive |
| CC(=O)Oc1cccc2c1C(=O)c1c(OC(C)=O)cc(C(=O)O)cc1C2=O | inactive |

Target: Calcium and integrin-binding protein 1 (Homo sapiens) (UniProt Q99828)
Experiment: Primary qHTS for Identification of Calcium Integrin Binding Protein 1 (CIB1) Competitor (AID 1508620); note: potency is the fitted concentration of half-maximal effect
Conditions: CIB1-GST / FITC-alphaIIb peptide fluorescence polarization; series mostly up to 114 µM
Procedure, shortened: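 Fluorescence polarization competition: GST-tagged CIB1 (1 uM final) preincubated with compound 15 min at room temperature, then FITC-labelled alphaIIb peptide (100 nM final) added. After 15 min at room temperature, polarization read at Ex 480/Em 540.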

Chain of Calcium and integrin-binding protein 1 (Homo sapiens) (Q99828 whole entry, looked up): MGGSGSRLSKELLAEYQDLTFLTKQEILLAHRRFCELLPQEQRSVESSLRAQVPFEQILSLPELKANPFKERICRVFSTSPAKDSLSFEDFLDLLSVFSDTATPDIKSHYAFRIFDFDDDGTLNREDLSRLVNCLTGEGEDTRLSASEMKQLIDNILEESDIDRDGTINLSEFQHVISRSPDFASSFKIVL

| SMILES | Potency |
| --- | --- |
| CC(=O)Nc1ccc(NC(=S)NC(=O)c2ccc(C(C)(C)C)cc2)cc1 | inactive |
| O=C(O)CCC(=O)c1ccc(-c2ccccc2)cc1 | inactive |
| C/C(=C\C(=O)OCCCCCCCCC(=O)O)C[C@@H]1OC[C@H](C[C@@H]2O[C@H]2[C@@H](C)[C@H](C)O)[C@@H](O)[C@H]1O | inactive |
| COc1ccc(C[C@H](C)NC[C@@H](O)c2ccc(O)c(NC=O)c2)cc1 | inactive |
| COc1ccc2nc(NC(=O)Nc3ccccc3)sc2c1 | inactive |
| O=C(OCc1ccccc1)c1ccc(O)cc1 | inactive |
| C=C1CC[C@H](O)CC1=C/C=C1\CCC[C@]2(C)[C@@H]([C@H](C)/C=C/[C@H](C)C(C)C)CC[C@@H]12 | inactive |
| O=C1c2ccccc2C(=O)c2c1ccc(O)c2O | 35.5 µM (active) |
| C[C@H]1O[C@@H](O[C@H]2[C@@H](O)C[C@H](O[C@H]3[C@@H](O)C[C@H](O[C@H]4CC[C@@]5(C)[C@H](CC[C@@H]6[C@@H]5C[C@@H](O)[C@]5(C)[C@@H](C7=CC(=O)OC7)CC[C@]65O)C4)O[C@@H]3C)O[C@@H]2C)C[C@H](O)[C@@H]1O | inactive |
| CC(C)(C)c1ccc(CN2CCN(C(c3ccccc3)c3ccc(Cl)cc3)CC2)cc1 (stereo unspecified) | inactive |
| C[C@]12CC[C@@H]3c4ccc(OC(=O)c5ccccc5)cc4CC[C@H]3[C@@H]1CC[C@@H]2O | inactive |
| CC1CC(OC(=O)C(O)c2ccccc2)CC(C)(C)C1 (stereo unspecified) | inactive |
| Oc1ccc(/C=C/c2cc(O)cc(O)c2)cc1 | inactive |
| CN(C)CCCSc1ccccc1NC(=O)/C=C/c1ccccc1 | inactive |
| O=C(O)Cc1cc(I)c(Oc2ccc(O)c(I)c2)c(I)c1 | inactive |
| C=C1[C@H](CO)[C@@H](O)C[C@@H]1n1cnc2c(=O)[nH]c(N)nc21 | inactive |
| CCN(CC)CCOCCOC(=O)C(CC)(CC)c1ccccc1 | inactive |
| CO[C@H]1C[C@@H]2CC[C@@H](C)[C@@](O)(O2)C(=O)C(=O)N2CCCC[C@H]2C(=O)O[C@H]([C@H](C)C[C@@H]2CC[C@@H](OC(=O)C(C)(CO)CO)[C@H](OC)C2)CC(=O)[C@H](C)/C=C(\C)[C@@H](O)[C@@H](OC)C(=O)[C@H](C)C[C@H](C)/C=C/C=C/C=C/1C | inactive |
